Counter-ions that a name gives are not always drawn. ± gives the standard deviation of the averaged measurements.
tested on: E. coli TESEC Mtb DapB; assay: growth (OD600 after 10 h); higher = more growth (less inhibition); conditions: arabinose induction (level): High; compound 0.1 mM; raw OD600 reference: median of DMSO wells […], cell-free background 0.041
Procedure: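 TESEC E. coli strains in which the native enzyme is deleted and replaced by arabinose-inducible Mtb Asd, DapB, CysH or TrpD, each grown in its selective medium. Strains were screened against the Prestwick library at 0.1 mM and 1% DMSO in 384-well format at low and high arabinose induction. Growth is read as OD600 after 10 h in triplicate.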

| SMILES | growth |
| --- | --- |
| N=C(N)NCC1COC2(CCCCC2)O1 (stereo not given) [Guanadrel sulfate] | 0.22 ± 0.023 |
| CC(=O)O[C@@]12CO[C@@H]1C[C@H](O)[C@@]1(C)C(=O)[C@H](O)C3=C(C)[C@@H](OC(=O)[C@H](O)[C@@H](NC(=O)OC(C)(C)C)c4ccccc4)C[C@@](O)([C@@H](OC(=O)c4ccccc4)[C@H]21)C3(C)C [Docetaxel] | 0.204 ± 0.016 |
| COc1cc(C(=O)OCCCN2CCCN(CCCOC(=O)c3cc(OC)c(OC)c(OC)c3)CC2)cc(OC)c1OC [Dilazep dihydrochloride] | 0.171 ± 0.013 |
| Cc1cc(C2CCCCC2)n(O)c(=O)c1 [Ciclopirox ethanolamine] | 0.0626 ± 0.011 |
| Cc1cccc(C)c1NC(=O)CN1CCN(CCCC(c2ccc(F)cc2)c2ccc(F)cc2)CC1 [Lidoflazine] | 0.232 ± 0.026 |
| O=C(O)c1cccnc1Nc1cccc(C(F)(F)F)c1 [Niflumic acid] | 0.172 ± 0.0053 |
| CN(Cc1cc(Br)cc(Br)c1N)C1CCCCC1 [Bromhexine hydrochloride] | 0.04827 ± 0.00047 |
| CCN1CCCC1CNC(=O)c1cc(S(N)(=O)=O)ccc1OC (stereo not given) [Sulpiride] | 0.221 ± 0.037 |
| CCCCC1C(=O)N(c2ccccc2)N(c2ccccc2)C1=O [Phenylbutazone] | 0.141 ± 0.0096 |
| CCOc1ccc(Cc2nccc3cc(OCC)c(OCC)cc23)cc1OCC [Ethaverine hydrochloride] | 0.156 ± 0.0076 |
| C[C@H](N)[C@H](O)c1cccc(O)c1 [Metaraminol bitartrate] | 0.208 ± 0.014 |
| CN(C)CCCC1(c2ccc(F)cc2)OCc2cc(C#N)ccc21 (stereo not given) [Citalopram Hydrobromide] | 0.191 ± 0.022 |
| CC(=O)CC(c1ccccc1)c1c(O)c2ccccc2oc1=O (stereo not given) [Warfarin] | 0.2 ± 0.011 |
| Cc1cccc(Nc2ccncc2S(=O)(=O)NC(=O)NC(C)C)c1 [Torsemide] | 0.197 ± 0.021 |
| CCOC(=O)[C@H](CCc1ccccc1)N[C@@H](C)C(=O)N1Cc2ccccc2C[C@H]1C(=O)O [Quinapril HCl] | 0.155 ± 0.012 |
| C=Cc1c(C)c2cc3nc(cc4[nH]c(cc5nc(cc1[nH]2)C(C)=C5CCC(=O)O)c(CCC(=O)OC)c4C)[C@@]1(C)C3=CC=C(C(=O)OC)C1C(=O)OC.C=Cc1c(C)c2cc3nc(cc4[nH]c(cc5nc(cc1[nH]2)C(C)=C5CCC(=O)OC)c(CCC(=O)O)c4C)[C@@]1(C)C3=CC=C(C(=O)OC)C1C(=O)OC (stereo not given in full) [Verteporfin] | 0.211 ± 0.024 |
| Cc1cccc(CN2CCN(C(c3ccccc3)c3ccc(Cl)cc3)CC2)c1 (stereo not given) [Meclozine dihydrochloride] | 0.209 ± 0.0042 |
| O=C(Nc1ccc([N+](=O)[O-])cc1Cl)c1cc(Cl)ccc1O [Niclosamide] | 0.174 ± 0.012 |
| COc1cc(OC)c(C(=O)CCCN2CCCC2)c(OC)c1 [Buflomedil hydrochloride] | 0.166 ± 0.041 |
| NCc1ccc(S(N)(=O)=O)cc1 [Mafenide hydrochloride] | 0.199 ± 0.0035 |

same assay, conditions: arabinose induction (level): Low; compound 0.1 mM; raw OD600 reference: median of DMSO wells 0.227, cell-free background 0.041

| SMILES | growth |
| --- | --- |
| N=C(N)NCC1COC2(CCCCC2)O1 (stereo not given) [Guanadrel sulfate] | 0.227 ± 0.039 |
| CC(=O)O[C@@]12CO[C@@H]1C[C@H](O)[C@@]1(C)C(=O)[C@H](O)C3=C(C)[C@@H](OC(=O)[C@H](O)[C@@H](NC(=O)OC(C)(C)C)c4ccccc4)C[C@@](O)([C@@H](OC(=O)c4ccccc4)[C@H]21)C3(C)C [Docetaxel] | 0.229 ± 0.047 |
| COc1cc(C(=O)OCCCN2CCCN(CCCOC(=O)c3cc(OC)c(OC)c(OC)c3)CC2)cc(OC)c1OC [Dilazep dihydrochloride] | 0.211 ± 0.034 |
| Cc1cc(C2CCCCC2)n(O)c(=O)c1 [Ciclopirox ethanolamine] | 0.05427 ± 0.00029 |
| Cc1cccc(C)c1NC(=O)CN1CCN(CCCC(c2ccc(F)cc2)c2ccc(F)cc2)CC1 [Lidoflazine] | 0.227 ± 0.015 |
| O=C(O)c1cccnc1Nc1cccc(C(F)(F)F)c1 [Niflumic acid] | 0.209 ± 0.022 |
| CN(Cc1cc(Br)cc(Br)c1N)C1CCCCC1 [Bromhexine hydrochloride] | 0.0644 ± 0.0038 |
| CCN1CCCC1CNC(=O)c1cc(S(N)(=O)=O)ccc1OC (stereo not given) [Sulpiride] | 0.253 ± 0.024 |
| CCCCC1C(=O)N(c2ccccc2)N(c2ccccc2)C1=O [Phenylbutazone] | 0.152 ± 0.006 |
| CCOc1ccc(Cc2nccc3cc(OCC)c(OCC)cc23)cc1OCC [Ethaverine hydrochloride] | 0.165 ± 0.017 |
| C[C@H](N)[C@H](O)c1cccc(O)c1 [Metaraminol bitartrate] | 0.23 ± 0.024 |
| CN(C)CCCC1(c2ccc(F)cc2)OCc2cc(C#N)ccc21 (stereo not given) [Citalopram Hydrobromide] | 0.211 ± 0.017 |
| CC(=O)CC(c1ccccc1)c1c(O)c2ccccc2oc1=O (stereo not given) [Warfarin] | 0.231 ± 0.021 |
| Cc1cccc(Nc2ccncc2S(=O)(=O)NC(=O)NC(C)C)c1 [Torsemide] | 0.26 ± 0.019 |
| CCOC(=O)[C@H](CCc1ccccc1)N[C@@H](C)C(=O)N1Cc2ccccc2C[C@H]1C(=O)O [Quinapril HCl] | 0.165 ± 0.0056 |
| C=Cc1c(C)c2cc3nc(cc4[nH]c(cc5nc(cc1[nH]2)C(C)=C5CCC(=O)O)c(CCC(=O)OC)c4C)[C@@]1(C)C3=CC=C(C(=O)OC)C1C(=O)OC.C=Cc1c(C)c2cc3nc(cc4[nH]c(cc5nc(cc1[nH]2)C(C)=C5CCC(=O)OC)c(CCC(=O)O)c4C)[C@@]1(C)C3=CC=C(C(=O)OC)C1C(=O)OC (stereo not given in full) [Verteporfin] | 0.277 ± 0.043 |
| Cc1cccc(CN2CCN(C(c3ccccc3)c3ccc(Cl)cc3)CC2)c1 (stereo not given) [Meclozine dihydrochloride] | 0.247 ± 0.021 |
| O=C(Nc1ccc([N+](=O)[O-])cc1Cl)c1cc(Cl)ccc1O [Niclosamide] | 0.193 ± 0.043 |
| COc1cc(OC)c(C(=O)CCCN2CCCC2)c(OC)c1 [Buflomedil hydrochloride] | 0.188 ± 0.01 |
| NCc1ccc(S(N)(=O)=O)cc1 [Mafenide hydrochloride] | 0.251 ± 0.032 |

From the supplement of paper PMC9262897, “Low-cost anti-mycobacterial drug discovery using engineered E. coli” (Nature Communications, 2022)
